The chains are these.
T1: RBFOX1 RRM (Homo sapiens, UniProt Q9NWB1 109-208)
T1 sequence: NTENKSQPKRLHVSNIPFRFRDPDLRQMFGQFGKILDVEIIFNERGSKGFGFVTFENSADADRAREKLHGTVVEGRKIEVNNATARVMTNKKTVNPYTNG

B1: CCAUAAU (DNA:RNA)
RNA: GGGAGACCGGAAUUCAGAUUGUCCCCAUAAUUUAAAUCCCGUCGUAGCCACCA
DNA 1: CAATCTGAATTCCGGTCTCCC
DNA 2: TGGTGGCTACGACGGGATT
B2: CCUAAGA (DNA:RNA)
RNA: B1 RNA with A27U, U28A, A30G, U31A
DNA 1: CAATCTGAATTCCGGTCTCCC
DNA 2: TGGTGGCTACGACGGGATT
B3: GUAGGGA (DNA:RNA)
RNA: B1 RNA with C25G, C26U, U28G, A29G, A30G, U31A
DNA 1: CAATCTGAATTCCGGTCTCCC
DNA 2: TGGTGGCTACGACGGGATT
B4: CUCCGUG (DNA:RNA)
RNA: B1 RNA with C26U, A27C, U28C, A29G, A30U, U31G
DNA 1: CAATCTGAATTCCGGTCTCCC
DNA 2: TGGTGGCTACGACGGGATT
B5: CGGUUAU (DNA:RNA)
RNA: B1 RNA with C26G, A27G, A29U
DNA 1: CAATCTGAATTCCGGTCTCCC
DNA 2: TGGTGGCTACGACGGGATT
B6: AGCACGU (DNA:RNA)
RNA: B1 RNA with C25A, C26G, A27C, U28A, A29C, A30G
DNA 1: CAATCTGAATTCCGGTCTCCC
DNA 2: TGGTGGCTACGACGGGATT
B7: GCACCGG (DNA:RNA)
RNA: B1 RNA with C25G, U28C, A29C, A30G, U31G
DNA 1: CAATCTGAATTCCGGTCTCCC
DNA 2: TGGTGGCTACGACGGGATT
B8: GCACCGU (DNA:RNA)
RNA: B1 RNA with C25G, U28C, A29C, A30G
DNA 1: CAATCTGAATTCCGGTCTCCC
DNA 2: TGGTGGCTACGACGGGATT
B9: CAGCACG (DNA:RNA)
RNA: B1 RNA with C26A, A27G, U28C, A30C, U31G
DNA 1: CAATCTGAATTCCGGTCTCCC
DNA 2: TGGTGGCTACGACGGGATT
B10: GCACGGU (DNA:RNA)
RNA: B1 RNA with C25G, U28C, A29G, A30G
DNA 1: CAATCTGAATTCCGGTCTCCC
DNA 2: TGGTGGCTACGACGGGATT
B11: CGCACGU (DNA:RNA)
RNA: B1 RNA with C26G, A27C, U28A, A29C, A30G
DNA 1: CAATCTGAATTCCGGTCTCCC
DNA 2: TGGTGGCTACGACGGGATT
B12: AGCACCG (DNA:RNA)
RNA: GGGAGACCGGAAUUCAGAUUGUCCAGCACCGUUAAAUCCCGUCGUAGCCACCA
DNA 1: CAATCTGAATTCCGGTCTCCC
DNA 2: TGGTGGCTACGACGGGATT
B13: ACGUUUU (DNA:RNA)
RNA: B1 RNA with C25A, A27G, A29U, A30U
DNA 1: CAATCTGAATTCCGGTCTCCC
DNA 2: TGGTGGCTACGACGGGATT
B14: GCCACGU (DNA:RNA)
RNA: B12 RNA with A25G, G26C, C30G, G31U
DNA 1: CAATCTGAATTCCGGTCTCCC
DNA 2: TGGTGGCTACGACGGGATT
B15: CACGUUU (DNA:RNA)
RNA: B1 RNA with C26A, A27C, U28G, A29U, A30U
DNA 1: CAATCTGAATTCCGGTCTCCC
DNA 2: TGGTGGCTACGACGGGATT
B16: GCACGUU (DNA:RNA)
RNA: B1 RNA with C25G, U28C, A29G, A30U
DNA 1: CAATCTGAATTCCGGTCTCCC
DNA 2: TGGTGGCTACGACGGGATT
B17: CGCACGG (DNA:RNA)
RNA: B12 RNA with A25C, C30G
DNA 1: CAATCTGAATTCCGGTCTCCC
DNA 2: TGGTGGCTACGACGGGATT
B18: GGCUAAG (DNA:RNA)
RNA: B12 RNA with A25G, A28U, C29A, C30A
DNA 1: CAATCTGAATTCCGGTCTCCC
DNA 2: TGGTGGCTACGACGGGATT
B19: CUCGGCA (DNA:RNA)
RNA: B12 RNA with A25C, G26U, A28G, C29G, G31A
DNA 1: CAATCTGAATTCCGGTCTCCC
DNA 2: TGGTGGCTACGACGGGATT
B20: AACGACU (DNA:RNA)
RNA: B12 RNA with G26A, A28G, C29A, G31U
DNA 1: CAATCTGAATTCCGGTCTCCC
DNA 2: TGGTGGCTACGACGGGATT
B21: AUAAAAA (DNA:RNA)
RNA: B1 RNA with C25A, C26U, U28A, U31A
DNA 1: CAATCTGAATTCCGGTCTCCC
DNA 2: TGGTGGCTACGACGGGATT
B22: UUAUCUG (DNA:RNA)
RNA: B12 RNA with A25U, G26U, C27A, A28U, C30U
DNA 1: CAATCTGAATTCCGGTCTCCC
DNA 2: TGGTGGCTACGACGGGATT
B23: AAGCACG (DNA:RNA)
RNA: B12 RNA with G26A, C27G, A28C, C29A
DNA 1: CAATCTGAATTCCGGTCTCCC
DNA 2: TGGTGGCTACGACGGGATT
B24: AAGCACC (DNA:RNA)
RNA: B12 RNA with G26A, C27G, A28C, C29A, G31C
DNA 1: CAATCTGAATTCCGGTCTCCC
DNA 2: TGGTGGCTACGACGGGATT
B25: AAGCCCG (DNA:RNA)
RNA: B12 RNA with G26A, C27G, A28C
DNA 1: CAATCTGAATTCCGGTCTCCC
DNA 2: TGGTGGCTACGACGGGATT
B26: AAAACAC (DNA:RNA)
RNA: B12 RNA with G26A, C27A, C30A, G31C
DNA 1: CAATCTGAATTCCGGTCTCCC
DNA 2: TGGTGGCTACGACGGGATT
B27: CAUCUUU (DNA:RNA)
RNA: B1 RNA with C26A, A27U, U28C, A29U, A30U
DNA 1: CAATCTGAATTCCGGTCTCCC
DNA 2: TGGTGGCTACGACGGGATT
B28: CUGUGCC (DNA:RNA)
RNA: B1 RNA with C26U, A27G, A29G, A30C, U31C
DNA 1: CAATCTGAATTCCGGTCTCCC
DNA 2: TGGTGGCTACGACGGGATT
B29: UGCUGUU (DNA:RNA)
RNA: B12 RNA with A25U, A28U, C29G, C30U, G31U
DNA 1: CAATCTGAATTCCGGTCTCCC
DNA 2: TGGTGGCTACGACGGGATT
B30: UGCCGGU (DNA:RNA)
RNA: B12 RNA with A25U, A28C, C29G, C30G, G31U
DNA 1: CAATCTGAATTCCGGTCTCCC
DNA 2: TGGTGGCTACGACGGGATT
B31: CUGCCUG (DNA:RNA)
RNA: B12 RNA with A25C, G26U, C27G, A28C, C30U
DNA 1: CAATCTGAATTCCGGTCTCCC
DNA 2: TGGTGGCTACGACGGGATT
B32: UGCCUGU (DNA:RNA)
RNA: B12 RNA with A25U, A28C, C29U, C30G, G31U
DNA 1: CAATCTGAATTCCGGTCTCCC
DNA 2: TGGTGGCTACGACGGGATT
B33: UGCCCUG (DNA:RNA)
RNA: B12 RNA with A25U, A28C, C30U
DNA 1: CAATCTGAATTCCGGTCTCCC
DNA 2: TGGTGGCTACGACGGGATT

Substitutions are numbered along the chain they refer to; changes in the protein carry UniProt numbers. In all, about 16,000 sequences were measured (“ka relative to ugcaugu”: median about 0.0091, highest 2% from about 0.032 on). The entries come from a sample that favours the highest values as a whole.

Experimental findings from publication PMC9911399, “Two distinct binding modes provide the RNA-binding protein RbFox with extraordinary sequence specificity” are described below.

The assay has as its target T1, RBFOX1 RRM. Kind of assay: EMSA; HiTS-Eq, 1 nM pool, 10 min; buffer printed only for the single-RNA assays: 10 mM Tris pH 7.5, 150 mM NaCl, 3.4 mM EDTA, 0.001% NP-40, 30 C. The settings on record: tags: His6 N-terminal (pET28a); label: 5' 32P. The method, boiled down: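 A pool of RNA with 7 randomized nucleotides, 5′-radiolabelled and with DNA-annealed flanks, was equilibrated at 1 nM for 10 min in 50 µL with purified RbFox RRM, wild type or mutant, across increasing protein concentrations. Free RNA was separated by 8% native PAGE, excised, reverse-transcribed, barcoded by PCR and sequenced. Relative association constants were obtained from read-count changes of each RNA species versus the control reaction and normalised to the cognate motif.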
Consider B1, for which the binding signal is 0.00169 KA relative to UGCAUGU.
For B2, the binding signal was 0.00773 KA relative to UGCAUGU.
B3: the binding signal is 0.00497 KA relative to UGCAUGU.
To B4 belongs 0.0111 KA relative to UGCAUGU; to B5, 0.0102 KA relative to UGCAUGU.
Next, B6: 0.0367 KA relative to UGCAUGU; B7: 0.00674 KA relative to UGCAUGU; B8: 0.0125 KA relative to UGCAUGU.
In the case of B9, the binding signal is 0.0261 KA relative to UGCAUGU.
To B10 belongs 0.0324 KA relative to UGCAUGU.
Next, B11: 0.0433 KA relative to UGCAUGU.
On to B12, for which the binding signal was 0.00835 KA relative to UGCAUGU.
Turning to B13, the binding signal is 0.00473 KA relative to UGCAUGU.
As to B14, the binding signal was 0.011 KA relative to UGCAUGU.
As for B15, the binding signal was 0.00574 KA relative to UGCAUGU.
On to B16, for which the binding signal is 0.043 KA relative to UGCAUGU.
Consider B17, for which the binding signal is 0.0278 KA relative to UGCAUGU.
Consider B18, for which the binding signal was 0.0134 KA relative to UGCAUGU.
To B19 belongs 0.0189 KA relative to UGCAUGU; to B20, 0.00509 KA relative to UGCAUGU.
To B21 belongs 0.00125 KA relative to UGCAUGU.
To B22 belongs 0.0132 KA relative to UGCAUGU; to B23, 0.0333 KA relative to UGCAUGU; to B24, 0.00479 KA relative to UGCAUGU.
For B25, the binding signal is 0.00982 KA relative to UGCAUGU.
Next, B26: 0.00144 KA relative to UGCAUGU.
To B27 belongs 0.00311 KA relative to UGCAUGU; to B28, 0.0119 KA relative to UGCAUGU.
To B29 belongs 0.0254 KA relative to UGCAUGU.
For B30, the binding signal is 0.0131 KA relative to UGCAUGU.
As for B31, the binding signal is 0.0391 KA relative to UGCAUGU.
To B32 belongs 0.0501 KA relative to UGCAUGU.
B33: the binding signal was 0.025 KA relative to UGCAUGU.
